Vaccinia mCherry – inhibitors of vaccinia virus infection (mCherry reporter signal) | Vaccinia virus mCherry reporter infection, fluorescence | Potency, µM (highest dose often 36.5 µM), without a hit: top-dose activity change, negative = inhibition, actives largely listed as inhibitors | 310,000 compounds, 0.63% hits | AID 720579; calls by dose curve; tested in A549 cells; note: potency is the fitted concentration of half-maximal effect; nearly all actives have a fitted effect of over 35% in size
Vaccinia Venus – vaccinia inhibition (Venus reporter) | Vaccinia virus Venus reporter expression, fluorescence | Potency, µM (highest dose often 36.5 µM), for the others: at the top dose activity change, negative = inhibition, usual class: inhibitors | 330,000 compounds, 0.46% hits; calls by dose curve; tested in A549 cells; note: potency is the fitted concentration of half-maximal effect; nearly all actives have a fitted effect of over 30% in size
FMDV antiviral – antivirals against foot and mouth disease virus; FMDV antiviral cell-based qHTS; 410,000 compounds, 1.2% hits; Potency, µM (series often up to 57.9 µM), for the others: at the top dose activity change, negative = inhibition, usual class: inhibitors; AID 1159524; calls by dose curve; tested in HEK293T cells; note: read-out not given here; potency is the fitted concentration of half-maximal effect; nearly all actives have a fitted effect of over 45% in size
Lassa entry inh – inhibitors of Lassa virus binding or cell entry; 300,000 compounds, 1.2% hits; Potency, µM (top dose mostly 37.9 µM), without a hit: at the highest dose activity change, negative = inhibition, most hits filed as inhibitors; AID 540256; Lassa virus pseudotype entry inhibition, cell reporter; calls by dose curve; tested in HEK293 cells; note: potency is the fitted concentration of half-maximal effect; nearly all actives have a fitted effect of over 50% in size
HCMV antiviral – human cytomegalovirus inhibition. HFF cells, HCMV-luciferase reporter, 72 h; hits give low values. activity change, negative = inhibition, % at 57.5 µM. 410,000 compounds, 4.5% hits. AID 1259415; in the data active = activity change below about -60%; inconclusive = no clear call, values can overlap the other calls; inactive = above about -39%
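Two-dose cell screen: HFF monolayers treated with compounds and infected with luciferase-expressing HCMV at 1 PFU/cell, 72 h at 37C, then lysed for luciferase measurement.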
MARV entry inh – inhibitors of Marburg virus binding or cell entry. Marburg virus pseudotyped entry inhibition, cell reporter. Potency, µM (titrated, usually from 37.8 µM), inactives show top-dose activity change, negative = inhibition, actives largely listed as inhibitors. 300,000 compounds, 1.8% hits. AID 540276; calls by dose curve; tested in HEK293 cells; note: potency is the fitted concentration of half-maximal effect
Numbers without * were called inactive; [ ] = dose if it differs, or a comment. The list is not random: actives were taken first. Their share in the collection is about 6.5%. % is set by controls: 0 for no effect and ±100 for the full control effect.

Results for CCOC(=O)c1cnc(S[C@@H]2CC(=O)N(c3cccc(OC)c3)C2=O)nc1N ?
MARV entry inh: 13%

Results for Nn1c(C2COc3ccccc3O2)n[nH]c1=S (stereo not drawn) ?
FMDV antiviral: 2%; HCMV antiviral: -39

What do the screens show for `Cc1sc2ncn(CCC(=O)O)c(=O)c2c1C`?
Vaccinia Venus: -19%; FMDV antiviral: -26%; Lassa entry inh: -3%; HCMV antiviral: 4; MARV entry inh: 1%

What do the screens show for `CCCCOCCCNC(=O)C[C@@H]1C[C@@]2(C(=O)OC)CC(C)(C)CC=C2N(Cc2ccc3c(c2)OCO3)C1=O`?
Vaccinia mCherry: -19%; Vaccinia Venus: inconclusive; FMDV antiviral: -19%; HCMV antiviral: -15

What do the screens show for `CCC(C)CN1C(=O)NC(CCc2ccccc2)C(C(C)=O)=C1C` (stereo not drawn)?
MARV entry inh: -18%[14.2 µM]

Results for Cc1nc(-c2cccc(NC(=O)c3ccco3)c2)cs1 ?
Vaccinia mCherry: -19%; Vaccinia Venus: -3%; FMDV antiviral: 5%; Lassa entry inh: 8%[46.1 µM]; HCMV antiviral: -87*; MARV entry inh: inconclusive

How did COc1cccc(/C=N/NC(=O)C(=O)N2CCCCCC2)c1O do in these assays?
Vaccinia mCherry: 13µM*; Vaccinia Venus: -27%; FMDV antiviral: 38%; Lassa entry inh: inconclusive; HCMV antiviral: 14; MARV entry inh: inconclusive

How did COc1cc(C)nc(OCCNC(=O)COc2ccc(Cl)cc2Cl)n1 do in these assays?
Vaccinia Venus: -14%; FMDV antiviral: -14%; Lassa entry inh: -6%; HCMV antiviral: -60*; MARV entry inh: inconclusive

How did COc1ccc(N(CC(=O)N2CCc3ccccc3C2)S(=O)(=O)c2ccccc2)cc1 do in these assays?
Vaccinia mCherry: -20%; Vaccinia Venus: -5%; FMDV antiviral: 49%; Lassa entry inh: -25%; HCMV antiviral: -3; MARV entry inh: inconclusive

How did OCCN(CCO)CC(O)COc1ccc(C23CC4CC(CC(C4)C2)C3)cc1 (stereo not drawn) do in these assays?
Vaccinia mCherry: -2%; Vaccinia Venus: -22%; FMDV antiviral: 0%; Lassa entry inh: inconclusive; HCMV antiviral: -62*; MARV entry inh: inconclusive

What do the screens show for `Nc1nnc(-c2ccc([N+](=O)[O-])o2)s1`?
Vaccinia mCherry: inconclusive; Vaccinia Venus: inconclusive; FMDV antiviral: -8%; Lassa entry inh: inconclusive; HCMV antiviral: -18; MARV entry inh: inconclusive

Results for CCOC(=O)N1CCN(C(=O)c2ccc(S(=O)(=O)Nc3ccc(C)cc3)cc2)CC1 ?
Vaccinia mCherry: -7%; Vaccinia Venus: -18%; FMDV antiviral: -25%; Lassa entry inh: inconclusive; HCMV antiviral: -69*; MARV entry inh: inconclusive

How did COc1ccc(/C=C/C(=O)c2ccccc2O)cc1CN1CCOCC1 do in these assays?
Vaccinia Venus: 3%; FMDV antiviral: inconclusive; Lassa entry inh: inconclusive; MARV entry inh: 11µM*

What do the screens show for `CN(C(=O)C(C)(C)C)C1c2c(ccc3ccccc23)OCC1CO` (stereo not drawn)?
Vaccinia mCherry: -13%; Vaccinia Venus: -6%; FMDV antiviral: inconclusive; Lassa entry inh: inconclusive; HCMV antiviral: 55; MARV entry inh: -41%

What do the screens show for `CN1C(=O)C(C2(O)C(=O)N(Cc3ccccc3)c3ccccc32)c2ccccc21` (stereo not drawn)?
HCMV antiviral: -11

What do the screens show for `COc1ccc(N(C(=O)c2snc(C(N)=O)c2N)C(C(=O)NCc2ccccc2)c2ccc(F)cc2)c(OC)c1` (stereo not drawn)?
Vaccinia mCherry: -22%; Vaccinia Venus: -20%; FMDV antiviral: 0%; Lassa entry inh: 8.9µM*; HCMV antiviral: -80*; MARV entry inh: inconclusive

How did Clc1ccccc1CN1CCc2nc(N3CCN(c4ncccn4)CC3)ncc2C1 do in these assays?
Vaccinia mCherry: -13%; Vaccinia Venus: -26%; FMDV antiviral: 32µM*; Lassa entry inh: -2%[46.1 µM]; HCMV antiviral: -29

What do the screens show for `COc1ccc(CC(=O)NCCS(=O)(=O)N2CCN(c3ccccc3OC)CC2)cc1`?
Vaccinia mCherry: -6%; Vaccinia Venus: -26%; FMDV antiviral: -15%; Lassa entry inh: inconclusive; HCMV antiviral: -27; MARV entry inh: inconclusive

Results for O=C(CCCn1c(=O)[nH]c2cc(Cl)ccc2c1=O)NCCCN1CCN(c2ccc(F)cc2)CC1 ?
FMDV antiviral: inconclusive; HCMV antiviral: -62*

What do the screens show for `O=C(COc1ccc(/C=N/NC(=O)c2cc3ccccc3o2)cc1Cl)Nc1ccccc1`?
Vaccinia mCherry: inconclusive; Vaccinia Venus: inconclusive; FMDV antiviral: -69%; Lassa entry inh: 8.9µM*; MARV entry inh: inconclusive

What do the screens show for `CN(C)c1ccc(N=Cc2cccc3ccccc23)cc1`?
Vaccinia mCherry: 37%; Vaccinia Venus: 5%

Results for CN(c1ccccc1)S(=O)(=O)c1ccccc1Br ?
Vaccinia mCherry: -14%; Vaccinia Venus: -2%; FMDV antiviral: -12%; HCMV antiviral: -81*

What do the screens show for `COc1ccc2c(c1)c(N1CCCC1=O)c(C(=O)Nc1cc(C)c(Cl)cc1OC)n2C`?
Vaccinia mCherry: -16%; Vaccinia Venus: -6%; FMDV antiviral: -24%; Lassa entry inh: -19%[46.1 µM]; HCMV antiviral: 1

What do the screens show for `Cc1ccc(CN2C(=O)C(=O)c3cc(C)ccc32)cc1`?
Vaccinia mCherry: -28%; Vaccinia Venus: -27%; FMDV antiviral: 9%; HCMV antiviral: inconclusive

Results for COc1ccc(NC(=O)Cn2ncc(Cl)c(Cl)c2=O)cc1S(=O)(=O)N1CCOCC1 ?
Vaccinia mCherry: -2%; Vaccinia Venus: -15%; FMDV antiviral: 40µM*; Lassa entry inh: inconclusive; HCMV antiviral: -100*; MARV entry inh: inconclusive

What do the screens show for `COc1ccc(C(=O)Nc2ccc3nc4n(c(=O)c3c2)CCCCC4)cc1OC`?
Vaccinia mCherry: -9%; Vaccinia Venus: -7%; FMDV antiviral: -16%; Lassa entry inh: 1%[46.1 µM]; HCMV antiviral: 4; MARV entry inh: 28%[46.1 µM]

What do the screens show for `COC(=O)c1ccccc1NC(=O)c1nc(S(=O)(=O)Cc2ccccc2F)ncc1Cl`?
Vaccinia mCherry: -6%; Vaccinia Venus: -9%; FMDV antiviral: -17%; Lassa entry inh: 12%[46.1 µM]; HCMV antiviral: 24; MARV entry inh: 17%[46.1 µM]

How did CCOC(=O)N1CCN(C(=O)c2ccc(Oc3ccc([N+](=O)[O-])cc3)cc2)CC1 do in these assays?
Vaccinia mCherry: -11%; Vaccinia Venus: -15%; FMDV antiviral: inconclusive; Lassa entry inh: -20%; HCMV antiviral: -83*; MARV entry inh: -11%[46.1 µM]

Compound activity: PubChem BioAssay, National Center for Advancing Translational Sciences (NCATS)
